51 molecules from PubChem BioAssay (Tox21) can be followed below.

Results filed as inconclusive are left out. Entries that show only a call come without a potency. A number with no mark means an inactive call. Activity calls are given as the source filed them. The call rests on the fitted dose curve; in most records, active means well fitted cell-killing curve with a large enough effect in the repeat runs; inconclusive means weak or mixed curves, or effect the other way; inactive means flat fitted curve, though single readings scatter.

Experiment [1] in a line: cAMP Responsive Elements (CRE) small molecule antagonists, cell-based qHTS assay: qHTS cell viability counter screen (AID 2060913). Further: nearly all actives have a fitted effect of over 40% in size. The gist of the method:
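Cytotoxicity counter screen multiplexed with the CRE-bla antagonist read: HEK293T cells in DMEM with dialyzed FBS and 25 mM HEPES were treated 3 hrs under 0.25 uM final NKH477, then viability measured by CellTiter-Glo luminescence.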

Experiment [2] is described as follows: cAMP Responsive Elements (CRE) small molecule agonists, cell-based qHTS assay: qHTS cell viability counter screen (AID 2060914).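 Further: viability read after 3 h of compound exposure; nearly all actives have a fitted effect of over 50% in size.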 The gist of the method:
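HEK 293T CRE-bla; DMEM + 10% dialyzed FBS, 25 mM HEPES; 18 h pre-incubation; compound 3 h, 37 °C/5% CO2; CellTiter-Glo added after reporter read; luminescence after 30 min RT.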

`C[C@]12CCC(=O)C=C1CC[C@@H]1[C@@H]2[C@@H](O)C[C@@]2(C)[C@H]1CC[C@]2(O)C(=O)CO`: the Potency result in experiment [1] and in experiment [2] was “inactive” throughout. On to `CCN(CC)CC(=O)OCC(=O)[C@@]1(O)CC[C@H]2[C@@H]3CCC4=CC(=O)CC[C@]4(C)[C@H]3[C@@H](O)C[C@@]21C`, for which the Potency result in experiment [1] and in experiment [2] was “inactive” in each case. On to `COc1cc(O)c(C(=O)c2ccccc2)cc1S(=O)(=O)O`, for which the Potency result in experiment [1] and in experiment [2] was “inactive” each time.

Take `CC(O)CN(CCN(CC(C)O)CC(C)O)CC(C)O` (stereo unspecified): the Potency result in experiment [1] and in experiment [2] was “inactive” in each case. Regarding `CCCCCCCC(=O)OCC(O)CO` (stereo unspecified), the Potency result in experiment [1] and in experiment [2] was “inactive” in each case. In the case of `CC(=O)CC(=O)Nc1ccc(C)cc1C`, the Potency entry in experiment [1] and in experiment [2] was “inactive” in each case. On to `Nc1c(Br)cc([N+](=O)[O-])cc1Br`, for which the Potency result in experiment [1] and in experiment [2] was “inactive” throughout. For the molecule `c1ccc2cc3ccccc3cc2c1`, the Potency result in experiment [1] and in experiment [2] was “inactive” throughout. As to `O=C(O)Cc1ccc(OCCNC[C@H](O)c2ccccc2)cc1`, the Potency entry in experiment [1] and in experiment [2] was “inactive” in each case. Regarding `CC1=C(C=O)C(C)(C)CC=C1`, the Potency entry in experiment [1] and in experiment [2] was “inactive” in each case. As for `CC(=O)OCC[N+](C)(C)C`, the Potency entry in experiment [1] and in experiment [2] was “inactive” in each case. On to `O=c1[nH]c2ccccc2c(=O)n1CCCl`, for which the Potency entry in experiment [1] and in experiment [2] was “inactive” in each case. `C=C(C)C(=O)OCc1ccccc1`: the Potency result in experiment [1] and in experiment [2] was “inactive” in each case. As for `COc1cc(C)ccc1O`, the Potency result in experiment [1] and in experiment [2] was “inactive” each time.

For `COc1ccc(-c2coc3cc(O)ccc3c2=O)cc1`, the Potency entry in experiment [1] and in experiment [2] was “inactive” each time. Turning to `CC(=O)O[C@]1(C(C)=O)CC[C@H]2[C@@H]3C=C(C)C4=CC(=O)CC[C@]4(C)[C@H]3CC[C@@]21C`, the Potency entry in experiment [1] and in experiment [2] was “inactive” throughout.

In the case of `O=C(OCC1CCC2OC2C1)C1CCC2OC2C1` (stereo unspecified), the Potency result in experiment [1] and in experiment [2] was “inactive” throughout. With `Cc1ccccc1Cl`, the Potency entry in experiment [1] and in experiment [2] was “inactive” throughout. Turning to `Cc1cc(C(C#N)c2ccc(Cl)cc2)c(Cl)cc1NC(=O)c1cc(I)cc(I)c1O` (stereo unspecified), the Potency entry in experiment [1] and in experiment [2] was “inactive” throughout. Turning to `COc1ccccc1NC(=O)CC(C)=O`, the Potency result in experiment [1] and in experiment [2] was “inactive” throughout.

Take `COc1ccccc1N1CCN(CCCNc2cc(=O)n(C)c(=O)n2C)CC1`: the Potency result in experiment [1] and in experiment [2] was “inactive” in each case.

Regarding `Nc1nc2c(ncn2COC(CO)CO)c(=O)[nH]1`, the Potency result in experiment [1] and in experiment [2] was “inactive” each time.

On to `O=C(O)CN1C(=O)c2cccc3cccc(c23)C1=O`, for which the Potency entry in experiment [1] and in experiment [2] was “inactive” each time. For the molecule `Cc1ccc2c(Cl)cc(Cl)c(O)c2n1`, the Potency entry in experiment [1] and in experiment [2] was “inactive” each time. For the molecule `CC(C)(C)C(=O)CCc1ccc(Cl)cc1`, the Potency result in experiment [1] and in experiment [2] was “inactive” each time.

For the molecule `CC(C(O)c1ccc(O)cc1)N1CCC(Cc2ccccc2)CC1` (stereo unspecified), the Potency entry in experiment [1] and in experiment [2] was “inactive” each time. `CCc1ccc(O)c(OC)c1`: the Potency entry in experiment [1] and in experiment [2] was “inactive” throughout. As for `CC(=O)C(C)O` (stereo unspecified), the Potency entry in experiment [1] and in experiment [2] was “inactive” throughout. On to `O=C1OC2(c3ccccc31)c1cc(I)c(O)c(I)c1Oc1c2cc(I)c(O)c1I`, for which the Potency entry in experiment [1] and in experiment [2] was “inactive” in each case. In the case of `CCOCCC(=O)OCC`, the Potency entry in experiment [1] and in experiment [2] was “inactive” in each case. Consider `CC(C)(C)OC=O`, for which the Potency entry in experiment [1] and in experiment [2] was “inactive” each time. Consider `Cc1ccccc1C(=O)N1CC/C(=N\OS(=O)(=O)O)c2ccc(Cl)cc21`, for which the Potency result in experiment [1] and in experiment [2] was “inactive” throughout.

Take `O=Cc1ccccc1Cl`: the Potency result in experiment [1] and in experiment [2] was “inactive” in each case.

For `CCCCCCCCC1CO1` (stereo unspecified), the Potency result in experiment [1] and in experiment [2] was “inactive” in each case.

`Fc1ccccc1-c1ccccc1`: the Potency result in experiment [1] and in experiment [2] was “inactive” in each case. Take `CC12CC3CC(C)(C1)CC(N)(C3)C2`: the Potency result in experiment [1] and in experiment [2] was “inactive” each time.

As to `O=CN(CCO)CCO`, the Potency entry in experiment [1] and in experiment [2] was “inactive” throughout. With `CCCCOCC`, the Potency result in experiment [1] and in experiment [2] was “inactive” in each case.

Regarding `CCc1ccc(Br)cc1`, the Potency result in experiment [1] and in experiment [2] was “inactive” throughout. Take `CN(C)c1ccc(/C=C/c2ccc([N+](=O)[O-])cc2)cc1`: the viability change, negative = cytotoxic in experiment [1] is 10.9% [at 8.39 µM]. Moreover, the activity change, negative = cytotoxicity in experiment [2] is 5.22% [at 8.39 µM].

In the case of `[K+]`, the Potency entry in experiment [1] and in experiment [2] was “inactive” in each case. As to `C[C@]12C=CC(=O)C=C1CC[C@@H]1[C@@H]2[C@@H](O)C[C@@]2(C)[C@H]1CC[C@]2(O)C(=O)CO`, the Potency result in experiment [1] and in experiment [2] was “inactive” each time. With `CCOc1nc2cccc(C(=O)O)c2n1Cc1ccc(-c2ccccc2-c2nn[nH]n2)cc1`, the Potency entry in experiment [1] and in experiment [2] was “inactive” throughout. Regarding `CC(COc1ccccc1)NN` (stereo unspecified), the Potency entry in experiment [1] and in experiment [2] was “inactive” throughout. As for `Cn1ccnc1`, the Potency result in experiment [1] and in experiment [2] was “inactive” throughout. In the case of `CC[C@H]1OC(=O)[C@H](C)[C@@H](O[C@H]2C[C@@](C)(OC)[C@@H](O)[C@H](C)O2)[C@H](C)[C@@H](O[C@@H]2O[C@H](C)C[C@H](N(C)C)[C@H]2O)[C@](C)(OC)C[C@@H](C)C(=O)[C@H](C)[C@@H](O)[C@]1(C)O`, the Potency result in experiment [2] is “inactive”. Take `CS(=O)(=O)CCNCc1ccc(-c2ccc3ncnc(Nc4ccc(OCc5cccc(F)c5)c(Cl)c4)c3c2)o1`: in experiment [2], the Potency result is “inactive”.

Consider `COC(=O)Nc1nc2ccc(S(=O)c3ccccc3)cc2[nH]1` (stereo unspecified), for which the Potency entry in experiment [2] is “inactive”. Regarding `CC1=Nc2ccccc2C1(C)C`, the Potency result in experiment [2] is “inactive”.

Take `CC(C(=O)O)c1ccc2c(c1)CC(=O)c1ccccc1S2` (stereo unspecified): the Potency result in experiment [2] was “inactive”.

Regarding `C#CC(O)CCC` (stereo unspecified), in experiment [2], the Potency entry was “inactive”.
